{
  "source": "PubChem BioAssay (EPA / NIEHS)",
  "note": "Inconclusive results are not listed. Active and inactive are the calls of the source. The calls were made as follows: active = hit-call score of the fitted dose curve at least 0.9, where 1 is the maximum; inconclusive = response in the unintended direction; inactive = score below 0.9.",
  "data": [
    {"system": "not listed separately", "assay": "ATG_M_32_TRANS: Attagene TRANS-FACTORIAL HepG2 Assay for M32 Transcription Factor (Internal Marker) (AID 2282984);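 also: transcript level of a background control reporter unit measured by RT-PCR and capillary electrophoresis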", "conditions": "HepG2 Attagene TRANS M32 internal marker reporter", "procedure,_shortened": "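Human hepatoma HepG2, transient MRTU transfection, 24 h treatment. RNA → RT-PCR → fluorescent primer extension → HpaI digest (2 h, 37 C) → CE. Positive-direction fit vs DMSO.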", "values": [
      {"compound": "NC(N)=O", "outcome": "inactive"},
      {"compound": "Cn1cc[nH]c1=S", "outcome": "inactive"},
      {"compound": "CCOC(N)=O", "outcome": "inactive"},
      {"compound": "c1ccc2ncccc2c1", "outcome": "inactive"},
      {"compound": "CCCCCCCCCCCCCCO", "outcome": "inactive"},
      {"compound": "O=C(O)CO", "outcome": "inactive"},
      {"compound": "CCCCN1C(=O)[C@@H]([C@H](O)C2CCCCC2)NC(=O)C12CCN(Cc1ccc(Oc3ccc(C(=O)O)cc3)cc1)CC2", "outcome": "inactive"},
      {"compound": "CCCCCCCCCCCCCCCCOS(=O)(=O)O", "outcome": "inactive"},
      {"compound": "NC(=O)N1c2ccccc2C=Cc2ccccc21", "outcome": "inactive"},
      {"compound": "O=C(N[C@H](CO)[C@H](O)c1ccc([N+](=O)[O-])cc1)C(Cl)Cl", "outcome": "inactive"},
      {"compound": "CCCCCCCC/C=C\\CCCCCCCC(=O)OC[C@@H](O)[C@H]1OC[C@H](O)[C@H]1O", "outcome": "inactive"},
      {"compound": "O=S1(=O)CCCO1", "outcome": "inactive"},
      {"compound": "Cn1c(=O)c2[nH]cnc2n(C)c1=O", "outcome": "inactive"}
    ]},
    {"molecular_target": "Nuclear receptor subfamily 4 group A member 2 (Homo sapiens) (UniProt P43354)", "sequence (P43354 whole entry, looked up)": "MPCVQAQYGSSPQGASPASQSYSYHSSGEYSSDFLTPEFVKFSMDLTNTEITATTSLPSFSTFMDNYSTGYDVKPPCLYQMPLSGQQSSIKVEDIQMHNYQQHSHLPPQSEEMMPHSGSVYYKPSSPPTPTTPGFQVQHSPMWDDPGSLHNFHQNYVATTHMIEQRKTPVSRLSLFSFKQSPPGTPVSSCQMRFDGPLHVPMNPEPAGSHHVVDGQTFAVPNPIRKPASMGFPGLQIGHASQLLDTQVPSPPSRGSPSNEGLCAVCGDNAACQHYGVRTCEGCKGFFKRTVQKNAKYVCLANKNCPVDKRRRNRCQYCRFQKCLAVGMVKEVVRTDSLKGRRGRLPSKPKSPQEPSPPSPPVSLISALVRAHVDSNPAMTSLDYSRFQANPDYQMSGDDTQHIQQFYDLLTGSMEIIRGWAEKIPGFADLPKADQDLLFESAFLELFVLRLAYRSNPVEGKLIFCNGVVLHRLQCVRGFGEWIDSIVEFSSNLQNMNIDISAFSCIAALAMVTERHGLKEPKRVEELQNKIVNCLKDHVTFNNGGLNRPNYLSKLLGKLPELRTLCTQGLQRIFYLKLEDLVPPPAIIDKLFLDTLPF", "assay": "ATG_NURR1_TRANS: Attagene TRANS-FACTORIAL HepG2 Assay for human Nuclear Receptor Related Protein 1 (NURR1) (AID 2282985)", "conditions": "HepG2 Attagene TRANS reporter, mRNA readout", "procedure,_shortened": "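After 24 h chemical dosing, total RNA from transiently transfected HepG2 cells was reverse-transcribed and reporter cDNA PCR-amplified, FAM-labelled and analysed by capillary electrophoresis. Activity fitted in positive direction, DMSO as negative control.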", "values": [
      {"compound": "NC(N)=O", "outcome": "inactive"},
      {"compound": "Cn1cc[nH]c1=S", "outcome": "inactive"},
      {"compound": "CCCCOC(=O)c1ccccc1", "outcome": "inactive"},
      {"compound": "c1ccc2ncccc2c1", "outcome": "inactive"},
      {"compound": "CCCCCCOC(=O)CC(CC(=O)OCCCCCC)(OC(=O)CCC)C(=O)OCCCCCC", "outcome": "inactive"},
      {"compound": "CCCCCCCCCC", "outcome": "inactive"},
      {"compound": "OC[C@H]1O[C@@H]2O[C@H]3[C@H](O)[C@@H](O)[C@@H](O[C@H]4[C@H](O)[C@@H](O)[C@@H](O[C@H]5[C@H](O)[C@@H](O)[C@@H](O[C@H]6[C@H](O)[C@@H](O)[C@@H](O[C@H]7[C@H](O)[C@@H](O)[C@@H](O[C@H]1[C@H](O)[C@H]2O)O[C@@H]7CO)O[C@@H]6CO)O[C@@H]5CO)O[C@@H]4CO)O[C@@H]3CO", "outcome": "inactive"},
      {"compound": "O=C(O)CO", "AC50": "27.3 µM (active)"},
      {"compound": "CCCCCCCCCCCCCCCCOS(=O)(=O)O", "outcome": "inactive"},
      {"compound": "O=C(N[C@H](CO)[C@H](O)c1ccc([N+](=O)[O-])cc1)C(Cl)Cl", "outcome": "inactive"},
      {"compound": "CCCCCCCC/C=C\\CCCCCCCC(=O)OC[C@@H](O)[C@H]1OC[C@H](O)[C@H]1O", "outcome": "inactive"},
      {"compound": "CNC(C)=O", "outcome": "inactive"},
      {"compound": "OCC(CO)(CO)CO", "outcome": "inactive"},
      {"compound": "C=CN1CCCC1=O", "outcome": "inactive"},
      {"compound": "Cn1c(=O)c2[nH]cnc2n(C)c1=O", "outcome": "inactive"},
      {"compound": "O=C(O)c1ccc2c(c1)nc(C(=O)NC1CCN(C3CC3)CC1)n2Cc1cc(-c2ccc(Cl)s2)on1", "outcome": "inactive"},
      {"compound": "CC(C)CCCCCCOC(=O)C1CCCCC1C(=O)OCCCCCCC(C)C", "note": "(stereo not given)", "outcome": "inactive"}
    ]}
  ]
}
